From PubChem BioAssay
Results with a measured potency or affinity are listed apart. Inconclusive results are not listed. Active and inactive are the calls of the source. Unless noted, how the calls were made is not given here.

What was measured:
[1] = RMG-1 ovarian cancer cell viability loss – cherry-pick, dose response (AID 687029;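 active means signal drop whose fitted half-maximal concentration is at most twice the top valid dose, in every test run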;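 further: cells exposed to compound for 96 hours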); conditions: RMG-1 viability, CellTiterGlo ATP luminescence, 96 h; series mostly up to 35 µM
[2] = IOSE-T80 viability loss, PAX8-independent line – cell-based, cherry-pick, selectivity assay for PAX8 inhibitor project, dose response (AID 687032;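 active means fitted half-maximal concentration for viability loss no higher than twice the top valid dose, in every repeat run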;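 further: cells exposed to compound for 96 h before reading; 0% = neutral control wells and -100% = 2 µM mitoxantrone kill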); conditions: CellTiterGlo ATP luminescence, 96 h; series mostly up to 35 µM
[3] = CMV-driven luciferase expression suppression in HEK293 – cell-based, luminescence, dry powder, counter-screen for Pax8 inhibitor project, dose response (AID 743020;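 active means signal-lowering compounds whose fitted half-maximal concentration is at or below twice the top tested dose in every run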;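 further: HEK293 cells stably expressing the CMV luciferase reporter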); conditions: HEK293 CMV-luciferase reporter, SteadyGlo luminescence, 24 h; series mostly up to 35 µM
[4] = general cell-killing toxicity readout – plate reader, dry powder samples, cytotoxicity control for PAX8 inhibitor project, dose response (AID 743021); conditions: cell line, non-specific cytotoxicity counter-screen; series mostly up to 35 µM
[5] = IGROV1 cell killing – plate reader, dry powder samples, PAX8 inhibitor project, dose response (AID 743043); conditions: IGROV1 ovarian cancer cell cytotoxicity; series mostly up to 35 µM;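 further: more negative means fewer viable cells or more cytotoxicity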
[6] = toxicity toward immortalized ovarian surface epithelium – cell-based, plate reader, dry powder samples, cytotoxicity control for PAX8 inhibitor project, dose response (AID 743045); conditions: IOSE-T80 ovarian epithelial cells; series mostly up to 35 µM;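 further: 0% = neutral control median and -100% = positive control median; more negative values mean more cell killing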
[7] = A2780 cell killing – plate reader, dry powder samples, cytotoxicity control, dose response (AID 743046); conditions: A2780 ovarian cancer cytotoxicity; series mostly up to 35 µM;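 further: 0% = neutral control wells and -100% = cytotoxic reference compound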
[8] = OVCAR8 cell viability loss – plate reader, dry powder samples, PAX8 project, dose response (AID 743197); conditions: series mostly up to 35 µM
[9] = OVCAR-3 cell viability loss – plate reader, dry powder samples, PAX8 inhibitor project, dose response (AID 743044); conditions: NIH:OVCAR-3 ovarian cancer cell viability; max activity: at 35 µM, stronger effect = lower value unless noted; series mostly up to 50 µM

Measured: max activity

C[C@H]1CCCCO[C@H](CN(C)Cc2ccc(C(F)(F)F)cc2)[C@@H](C)CN([C@@H](C)CO)C(=O)c2cc(NS(=O)(=O)c3ccc(F)cc3)ccc2O1
not listed: [8] | [9]
inactive: all other assays above

C[C@H](CO)N1C[C@H](C)[C@H](CN(C)S(=O)(=O)c2ccc(Cl)cc2)OCCCC[C@H](C)Oc2ccc(NS(=O)(=O)c3ccc(Cl)cc3)cc2C1=O
not listed: [8] | [9]
inactive: all other assays above

C[C@@H]1CN([C@H](C)CO)C(=O)c2cc(NS(=O)(=O)c3ccccc3)ccc2O[C@@H](C)CCCCO[C@@H]1CN(C)CC1CCCCC1
not listed: [8] | [9]
inactive: all other assays above

C[C@@H]1CCCCO[C@@H](CN(C)C(=O)Nc2ccc(C(F)(F)F)cc2)[C@H](C)CN([C@H](C)CO)C(=O)c2cc(NS(=O)(=O)c3ccc(Cl)cc3)ccc2O1
not listed: [8] | [9]
inactive: all other assays above

C[C@@H]1CN([C@H](C)CO)S(=O)(=O)c2ccc(-c3ccc(C#N)cc3)cc2O[C@@H]1CN(C)Cc1cccc(F)c1
not listed: [8] | [9]
inactive: all other assays above

C[C@@H]1CN([C@H](C)CO)C(=O)CCCn2cc(nn2)CO[C@H]1CN(C)C(=O)Nc1ccc(-c2cccs2)cc1
not listed: [8] | [9]
inactive: all other assays above

C[C@H]1CN([C@@H](C)CO)S(=O)(=O)c2ccc(C#Cc3ccc(F)cc3)cc2O[C@@H]1CN(C)C(=O)NC1CCCCC1
not listed: [9]
inactive: all other assays above

C[C@@H]1CN([C@H](C)CO)C(=O)c2cc(NS(=O)(=O)c3cccs3)ccc2O[C@@H](C)CCCCO[C@@H]1CN(C)Cc1ccc(C(F)(F)F)cc1
not listed: [9]
inactive: all other assays above

Cc1cccc(S(=O)(=O)N2CC[C@@H]3[C@H]2c2cc(C4=CCCCC4)ccc2N[C@@H]3CO)c1
inactive: [1] | [2] | [3] | [4] | [9] 9.72% [at 4.2 µM, stronger effect = lower value] | [6]

O=S(=O)(c1ccccc1F)N1CC[C@H]2[C@H](CO)Nc3ccc(C4=CCCCC4)cc3[C@H]21
not listed: [6] | [8] | [9]
inactive: all other assays above

C[C@H]1CN([C@@H](C)CO)C(=O)c2c(c3ccccc3n2C)-c2ccccc2CO[C@@H]1CN(C)S(=O)(=O)c1ccsc1
not listed: [7] | [9]
inactive: all other assays above

O=C(Cc1ccccc1)N1CC[C@H]2[C@H](CO)Nc3ccc(C4=CCCCC4)cc3[C@H]21
not listed: [9]
inactive: all other assays above

Cc1ccc(-c2ccc([C@H]3[C@@H](CO)N4CCCCN(C(=O)Nc5cccc(F)c5)C[C@H]34)cc2)cc1
not listed: [7] | [9]
inactive: all other assays above

CC(C)(C)S(=O)N1Cc2cc(C(=O)NCCCN3CCOCC3)nc(-c3cccc(C#CCC4CCCC4)c3)c2[C@@H]1CCO (stereo partly specified)
not listed: [7] | [9]
inactive: all other assays above

COCC(=O)N1CCCCN2[C@H](C1)[C@@H](c1ccc(-c3ccc(C)cc3)cc1)[C@@H]2CO
not listed: [9]
inactive: all other assays above

C[C@@H]1CN([C@@H](C)CO)C(=O)c2cc(NS(=O)(=O)c3cccs3)ccc2O[C@@H](C)CCCCO[C@H]1CN(C)Cc1ccc(C(F)(F)F)cc1
not listed: [9]
inactive: all other assays above

C[C@H](O)C#Cc1ccc2c(c1)O[C@@H](CN(C)Cc1ccc(-c3ccccc3)cc1)[C@H](C)CN([C@H](C)CO)S2(=O)=O
not listed: [6] | [8] | [9]
inactive: all other assays above
